Experimental findings from PubChem BioAssay AID493191 (Broad Institute, 2011) are described below.

The structures appear in SMILES notation. Out of some 1,300 compounds screened, about 330 (25%) were called active. Only a sample is shown. Entries with a potency or affinity are not part of this list. A number with no mark means an inactive call. How the calls were made is not given here.

This assay can be described thus: MALME3 melanoma cell viability loss, dose response, orthogonal assay for MITF inhibitor project, CellTiter-Glo, cherry-picked (AID 493191). Conditions: CellTiter-Glo luminescence, 24 h; series mostly up to 35 µM; activity change, negative = inhibition: at the top concentration. For orientation: Cellular ATP, detected with luciferase, serves as a proxy for viable cell number.
`O=c1nc(N/N=C/c2ccccn2)cn[nH]1`: the “activity change, negative = inhibition” value was -15.8%.
To `CC(C)c1ccc(CNc2ncccn2)cc1` belongs -7.32%.
As for `CCCCN1CCc2c1nc1ccc(Br)cc1c2N`, the “activity change, negative = inhibition” value is -43%.
`CCCOc1ccc(-c2c(=O)n(O)c3ccccc3[n+]2[O-])cc1`: the “activity change, negative = inhibition” value was -6.65%.
Consider `BrC(=C\c1ccccc1)/C=N/n1cnnc1`, for which the “activity change, negative = inhibition” value is -26.2%.
As to `Cc1ccc(C#CC[N+]2(CC#Cc3ccc(C)cc3)CCCCC2)cc1`, the “activity change, negative = inhibition” value was -38.5%.
Consider `CC(C)N1C/C(=C/c2cccnc2)C(=O)/C(=C/c2cccnc2)C1`, for which the “activity change, negative = inhibition” value was -31.7%.
As to `CN1C/C(=C/c2cccnc2)C(=O)/C(=C/c2cccnc2)C1`, the “activity change, negative = inhibition” value is 11%.
To `Cc1cccc(OCc2nc3ccccc3n2C)c1` belongs 1.51%; to `O=S(=O)(c1ccc(F)cc1)c1snnc1-c1ccccc1`, -12.4%; to `CCCOc1ccc(C(=O)C(CN2CCCC2)c2ccccc2)cc1` (centres undefined), -37.2%.
To `O=C(/C=C/c1ccccc1Cl)NC1CCCCC1` belongs 8.1%.
To `O=C(CSc1ccc(Cl)cc1)NC1CCCC1` belongs -1.8%; to `O=C(CCCN1C(=O)S/C(=C\c2ccccc2)C1=O)NNC(=O)c1ccccc1O`, -9.65%; to `N/C(=N\OC(=O)c1ccccc1Cl)c1ccccn1`, -32.8%.
Consider `Cc1ccc(C(=O)c2no[n+]([O-])c2C(=O)c2ccc(C)cc2)cc1`, for which the “activity change, negative = inhibition” value was -26.9%.
To `CN(C)c1ccc(/C=N\NC(=O)c2cccc3cc[nH]c23)cc1` belongs 1.73%; to `CCOC(=O)N1CCN(C(=O)c2ccc(Cn3c(=S)[nH]c4ccc(Br)cc4c3=O)cc2)CC1`, -20.7%.
To `CCC(=O)N1CCN(c2ccc(Cl)cc2NC(=O)c2ccc([N+](=O)[O-])o2)CC1` belongs -43.4%.
To `Cn1c(/C(C#N)=C/c2ccc(-c3ccc(S(N)(=O)=O)cc3)o2)nc2ccccc21` belongs -11.6%; to `Clc1c(-c2ccccc2)nc2ccccn12`, 4.22%.
With `Cc1cc(N2CCOCC2)n2ncc(-c3ccccc3Cl)c2n1`, the “activity change, negative = inhibition” value is -2.42%.
For the molecule `Cc1cc(C(=O)CN2C(=O)c3ccccc3S2(=O)=O)c(C)n1-c1ccccc1`, the “activity change, negative = inhibition” value is -2.78%.
Then `C#Cc1cccc(NC(=O)CSc2nnc(-c3ccc(C(F)(F)F)cn3)o2)c1`, with 7.2%.
`Cc1ccc2c(c1)Oc1ccc(NC(=O)CCl)cc1C(=O)N2`: the “activity change, negative = inhibition” value is -38.9%.
Regarding `CCCN(CC(=O)Nc1ccccc1C)C(=O)CCl`, the “activity change, negative = inhibition” value is -20.5%.
For `Cc1ccc(CC(=O)Nc2ccc(Cl)cn2)cc1`, the “activity change, negative = inhibition” value was 7.43%.
In the case of `CS(=O)(=O)c1ccc2nc(NC(=O)c3ccccc3Br)sc2c1`, the “activity change, negative = inhibition” value is 13.2%.
Then `O=C(c1ccc(F)cc1)C(CN1CCOCC1)c1ccccc1` (centres undefined), with -21.3%.
To `COc1cc(CN2CCC(Cc3ccccc3)CC2)cc(OC)c1OC` belongs 7.73%; to `COc1ccc(S(=O)NC2CCCCC2)c(OC)c1C` (centres undefined), -5.41%.
Then `CC(=O)c1ccc(S(=O)(=O)N2CCN(C(=O)/C=C/c3ccc4ccccc4n3)CC2)cc1`, with -3.46%.
Regarding `COc1ccc(NC(=O)c2cc3ccccc3[nH]2)cc1`, the “activity change, negative = inhibition” value was 3.96%.
Then `COc1ccc2cc3cc(C(=O)NCCc4ccc(OC)c(OC)c4)oc3nc2c1`, with -18.4%; and `Cc1cc(O)ccc1Nc1nc(-c2cccnc2)cs1`, with 3.74%.
Then `CCOC(=O)C1CCCN(C(=O)C2CCN(S(=O)(=O)CC)CC2)C1` (centres undefined), with 1.71%.
Then `CCOc1ccc(OCc2ccc(C(=O)N/N=C(\C)c3ccccn3)cc2)cc1`, with -39.2%; and `CCc1ccc(Nc2nc(C)cc(C)n2)cc1`, with -3.27%.
As to `CCOC(=O)c1ccc(NC(=O)CC2SCCNC2=O)cc1` (centres undefined), the “activity change, negative = inhibition” value was -0.676%.
Then `CCOC(=O)c1ccc(NC(=O)Cc2cccs2)cc1`, with -16.7%; and `COc1ccccc1-c1nnc(-c2ccc(C)cc2)o1`, with -5.25%; and `COCCNC(=O)c1cc2sc3ccccc3c2s1`, with 8.29%.
Then `O=C(N/N=C/c1cc(Cl)ccc1O)c1ccncc1`, with -30.2%; and `COc1cc2nc(SCC(=O)NCc3ccco3)n(Cc3ccc(Cl)cc3)c(=O)c2cc1OC`, with -14.3%.
To `CCCCCCN1C=CC(=C2C(=O)c3ccccc3C2=O)C=C1` belongs -26.2%; to `CC1CCN(Cc2nc(-c3ccc(Cl)cc3)no2)CC1`, 3.04%; to `CC1CC(C)C[N+](=C2C=C(N3CCCC3)CC(C)(C)C2)C1` (centres undefined), -24.1%.
Regarding `Cc1ccc(C(=O)C[n+]2cc(-c3ccc(C)cc3)n3c2CCCCC3)cc1`, the “activity change, negative = inhibition” value was -45%.
To `Cc1ccc(C(=O)NC2=NCCS2)cc1Cl` belongs -3.46%; to `C=CC[n+]1c(-c2ccc(C)cc2)csc1Nc1ccc(NC(C)=O)cc1`, 3.35%; to `CCOc1ccc2nc(NC(=O)Cc3cccs3)sc2c1`, 3.36%.
To `CC(C)(CO)NC(=O)c1ccc2nc(Cc3cccc(Cl)c3)oc2c1` belongs -0.565%; to `Cc1nn(C)cc1/C=C/C(=O)c1cccs1`, 11%; to `CCOc1ccc(-n2c(-c3ccc(Br)cc3)c[n+]3c2CCCCC3)cc1`, -27.9%.
To `O=C1c2ccccc2C(=O)N1CCSc1ccccc1` belongs 0.331%.
As to `COc1cccc(NC(=O)Nc2cccc(C(=O)O)c2)c1`, the “activity change, negative = inhibition” value is -7.18%.
Then `COc1cc(OC)cc(C(=O)Nc2ccc3c(c2)OCCO3)c1`, with -37.2%.
To `CCN(C(=O)c1ccco1)c1nc(-c2ccc(OC)cc2)cs1` belongs 1.88%; to `COc1cc2c(cc1O)C(SC)=NC(C)(C)C2`, -2.97%.
